# Most compounds without a hit are left out; they make up all but 1.5% or so of the library.
# CCHF vOTU inh-1: blocks the CCHF virus ovarian tumor domain protease; CCHFV vOTU protease, Pep-AMC fluorescence; inhibition, % at 11.5 µM; hit rate 0.55% among 370,000; further: 0% = vehicle wells with enzyme and 100% = no enzyme wells
# PrPC surface inh: inhibitors of human cell surface prion protein PrPC | hit rate 0.43% among 370,000 | P04156 | inhibition, % at 13.8 µM | TR-FRET read-out; in the data active means inhibition above about 24%; further: 0% = median of the test wells and 100% = reference compound wells
# TcdB GH inh: TcdB glycohydrolase inhibition; TcdB glycohydrolase enzymatic assay, plate reader; hit rate 0.24% among 350,000; inhibition, % at 9.99 µM; AID 652162; P18177; in the data active means inhibition above about 10%
# Target sequence (P18177 whole entry, looked up): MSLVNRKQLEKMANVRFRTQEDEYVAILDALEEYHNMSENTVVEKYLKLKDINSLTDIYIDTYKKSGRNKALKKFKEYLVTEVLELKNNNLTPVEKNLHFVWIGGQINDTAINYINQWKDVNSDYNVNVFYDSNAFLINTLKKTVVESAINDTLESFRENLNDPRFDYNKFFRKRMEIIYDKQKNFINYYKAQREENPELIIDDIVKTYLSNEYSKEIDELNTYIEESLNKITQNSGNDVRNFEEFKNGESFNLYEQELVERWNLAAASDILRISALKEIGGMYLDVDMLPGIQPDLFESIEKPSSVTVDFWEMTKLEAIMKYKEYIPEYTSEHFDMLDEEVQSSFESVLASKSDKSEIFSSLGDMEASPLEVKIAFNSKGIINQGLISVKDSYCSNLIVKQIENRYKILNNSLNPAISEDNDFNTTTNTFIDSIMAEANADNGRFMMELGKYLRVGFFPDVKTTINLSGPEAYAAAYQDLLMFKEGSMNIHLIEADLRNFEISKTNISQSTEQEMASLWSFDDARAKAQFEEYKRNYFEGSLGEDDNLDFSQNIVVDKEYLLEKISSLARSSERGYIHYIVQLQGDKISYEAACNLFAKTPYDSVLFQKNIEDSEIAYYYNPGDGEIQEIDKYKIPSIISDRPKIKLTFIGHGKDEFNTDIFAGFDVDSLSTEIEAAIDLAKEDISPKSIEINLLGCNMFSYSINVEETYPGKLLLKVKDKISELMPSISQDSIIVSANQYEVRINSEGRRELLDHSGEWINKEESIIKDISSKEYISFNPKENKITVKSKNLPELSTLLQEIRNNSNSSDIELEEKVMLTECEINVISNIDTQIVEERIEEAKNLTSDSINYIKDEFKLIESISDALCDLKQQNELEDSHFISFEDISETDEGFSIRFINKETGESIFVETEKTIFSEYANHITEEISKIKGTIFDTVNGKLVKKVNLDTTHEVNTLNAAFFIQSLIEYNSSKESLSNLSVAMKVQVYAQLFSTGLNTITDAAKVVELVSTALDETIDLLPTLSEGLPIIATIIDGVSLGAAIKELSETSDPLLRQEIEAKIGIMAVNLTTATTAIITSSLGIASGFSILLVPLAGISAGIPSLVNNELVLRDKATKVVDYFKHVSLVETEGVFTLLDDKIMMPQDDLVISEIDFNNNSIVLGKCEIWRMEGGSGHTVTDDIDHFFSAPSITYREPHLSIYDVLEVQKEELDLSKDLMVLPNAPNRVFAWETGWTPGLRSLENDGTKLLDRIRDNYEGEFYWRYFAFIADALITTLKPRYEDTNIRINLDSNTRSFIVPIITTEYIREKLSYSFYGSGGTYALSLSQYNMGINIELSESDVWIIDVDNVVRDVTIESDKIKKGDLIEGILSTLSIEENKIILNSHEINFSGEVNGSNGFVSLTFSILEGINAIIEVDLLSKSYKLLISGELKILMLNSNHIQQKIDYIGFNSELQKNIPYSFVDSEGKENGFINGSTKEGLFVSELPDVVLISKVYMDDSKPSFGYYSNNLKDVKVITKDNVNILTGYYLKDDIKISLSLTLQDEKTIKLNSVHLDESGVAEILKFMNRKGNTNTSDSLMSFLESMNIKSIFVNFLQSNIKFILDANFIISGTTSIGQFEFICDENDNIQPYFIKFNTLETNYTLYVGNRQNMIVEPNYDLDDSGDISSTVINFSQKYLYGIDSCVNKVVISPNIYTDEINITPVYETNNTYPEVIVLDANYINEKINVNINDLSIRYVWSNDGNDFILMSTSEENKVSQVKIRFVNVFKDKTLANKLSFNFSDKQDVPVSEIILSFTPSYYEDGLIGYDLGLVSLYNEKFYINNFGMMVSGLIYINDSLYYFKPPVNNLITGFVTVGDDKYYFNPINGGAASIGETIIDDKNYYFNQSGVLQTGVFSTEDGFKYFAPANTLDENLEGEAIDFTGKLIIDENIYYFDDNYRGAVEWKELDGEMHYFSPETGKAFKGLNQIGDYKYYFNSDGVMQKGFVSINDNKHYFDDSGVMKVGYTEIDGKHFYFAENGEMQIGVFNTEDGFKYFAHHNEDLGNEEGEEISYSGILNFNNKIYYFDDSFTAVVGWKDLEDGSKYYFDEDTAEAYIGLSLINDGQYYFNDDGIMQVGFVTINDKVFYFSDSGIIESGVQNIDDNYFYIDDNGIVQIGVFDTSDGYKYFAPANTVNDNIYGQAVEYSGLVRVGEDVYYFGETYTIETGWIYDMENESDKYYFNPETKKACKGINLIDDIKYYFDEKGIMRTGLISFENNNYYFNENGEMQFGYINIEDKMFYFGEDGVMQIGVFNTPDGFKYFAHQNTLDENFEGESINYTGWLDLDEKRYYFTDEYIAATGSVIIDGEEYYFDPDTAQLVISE
# Vc quorum ag: inducers of Vibrio cholerae quorum light production without autoinducers; activation, % at 18.7 µM; hit rate 0.16% among 350,000; V. cholerae BH1578 lux reporter, luminescence, 6 h; in the data active means activation mostly above about 9.7%, no sharp cut-off
# VHR inh abs: blocks human VHR1 dual specificity phosphatase | recombinant VHR phosphatase, pNPP absorbance | inhibition, % at 13.3 µM | P51452 | hit rate 0.52% among 290,000; in the data active means inhibition above about 50%
# PriA SSB inh: blocks PriA binding to SSB C-terminal tail. AlphaScreen SSBct-PriA binding, biotinylated peptide. inhibition, % at 33 µM. hit rate 0.6% among 430,000; in the data active means inhibition mostly above about 37%, no sharp cut-off; inactive means mostly below about 20%;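 further: plate controls were negative control peptide for no effect and reference peptide for full effect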
# CCHF vOTU inh-2: confirmation of CCHF virus vOTU protease inhibitors. shares compounds with CCHF vOTU inh-1. Recombinant CCHFV vOTU, Pep-AMC fluorescence. inhibition, % at 11.5 µM. hit rate 17% among 1,900. AID 686976
# Active calls of the source: *; i = inactive; . = no result shown. Unless noted, no stated cut-off is given here; in the data, active means inhibition above about 30%; inactive means the rest.
SMILES,CCHF vOTU inh-1,PrPC surface inh,TcdB GH inh,Vc quorum ag,VHR inh abs,PriA SSB inh,CCHF vOTU inh-2
O=c1[nH]c(Nc2ccccc2)cc2ccccc12,88*,-2,.,0,14,-8,6
Cc1ccc(S(=O)(=O)CCC(=O)Nc2nc(-c3ccccn3)cs2)cc1,3,1,2,1,.,-1,.
N#Cc1c(-c2ccccc2)nc(SCc2cccc(Cl)c2)[nH]c1=O,32*,-1,1,i,-12,17,8
O=C(Nc1ccc2c(c1)OCCO2)c1ccc(=O)n(Cc2cccc(C(F)(F)F)c2)c1,.,.,.,.,.,-15,.
COC(CNC(=O)c1cccnc1)OC,7,3,0,0,16,-6,.
COc1ccc(-n2nnc(C(=O)OCc3nc(-c4ccc(C)cc4)oc3C)c2C)cc1,.,.,.,.,.,8,.
CC1CN(c2ncnc3c2oc2ccccc23)CC(C)O1 (centres undefined),2,0,.,-3,-8,-12,.
O=C(COc1ccc(Cl)cc1)NC[C@H](O)c1csc2ccccc12,.,.,.,.,.,-24,.
COc1cc(/C=C2/C(=O)N(c3ccc(C)c(C)c3)N=C2C)cc([N+](=O)[O-])c1O,-2,-8,-1,0,4,10,.
O=C(c1ccc(Cl)s1)N1CCC(CSc2ccccn2)CC1,.,.,.,.,.,-17,.
CC#Cc1cc2c(cc1O)CCC1C2CCC2(C)C(O)CCC12 (centres undefined),7,16,1,.,.,-3,.
C[C@@H]1CCCCO[C@@H](CN(C)C(=O)Nc2ccccc2)[C@@H](C)CN([C@H](C)CO)C(=O)c2cc(N(C)C)ccc2O1,31*,9,-16,0,.,.,-19
CCOc1ccc(NS(=O)(=O)c2ccc(-c3cnc(C4CC4)o3)cc2)cc1,30*,4,1,-2,27,3,-16
CC(C)N(C)C1=CC(=O)C(N(C)C(C)C)=CC1=O,44*,-18,-10,.,.,-6,-2
O=c1[nH]ncc(N/N=C\c2ccncc2)c1Cl,34*,-12,-5,1,22,.,-1
CSCC(=O)NC1CCCc2c1cnn2-c1cc(F)cc(F)c1 (centres undefined),30*,2,-5,-1,-2,-16,-26
O=C(CCCc1nc2ccccc2s1)Nc1ccccc1,-5,6,1,0,13,14,.
O=C(Cn1cnc2ccccc2c1=O)c1ccc2ccccc2c1,-18,3,.,0,14,-4,.
C=CCN(CC=C)C(=S)Nc1ccc2nsnc2c1,51*,-35,-1,0,26,-106,87*
O=C(Nc1nc(-c2ccccn2)cs1)c1ccc(Oc2ccc(C(=O)Nc3nc(-c4ccccn4)cs3)cc2)cc1,.,.,.,.,.,25,.
O=[N+]([O-])c1ccc(N/N=C/c2ccc(O)c(O)c2O)c(S(=O)(=O)N2CCOCC2)c1,34*,-7,-2,0,20,.,4
COc1cc2c(cc1OC)CN(CC(=O)Nc1ccc(C)cc1)CC2,30*,2,2,0,-6,-15,-22
CCCCCCN1C[C@H](n2cc(C3CC3)nn2)[C@@H](O)C[C@@H]1c1ccc(C)cc1,38*,-2,2,-1,.,.,16
COc1ccc(-c2cc(C(=O)N3CCCCCC3)c3c(C)nn(C4CCS(=O)(=O)C4)c3n2)cc1 (centres undefined),.,.,.,.,.,5,.
COc1cc(/C=C2/C(=O)N(c3ccc(C(=O)O)cc3)N=C2C)cc(OC)c1O,67*,-5,-18,i,45,-2,-14
SMILES,CCHF vOTU inh-1,PrPC surface inh,TcdB GH inh,Vc quorum ag,VHR inh abs,PriA SSB inh,CCHF vOTU inh-2
O=[N+]([O-])c1cccc(CSc2ccc3nc(-c4ccccc4)cn3n2)c1,.,.,.,.,.,-14,.
CCCNS(=O)(=O)c1ccc(Oc2ncc(C(F)(F)F)cc2Cl)cc1,31*,10,.,i,-16,-25,-2
O=C(Nc1nc2c(s1)COc1ccccc1-2)[C@@H]1CCCN1S(=O)(=O)c1ccc(Cl)cc1,.,.,.,.,.,-4,.
O=C(COC(=O)Cc1ccc(Cl)cc1Cl)NC1CC1,32*,-8,1,-4,.,0,-11
O=C1Nc2ccccc2/C1=N\N=C\c1ccc(O)c(O)c1,33*,-15,-2,-1,34,.,5
COC(=O)[C@]12C[C@H](CC(=O)NCCCCc3ccccc3)C(=O)N(CCC3=CCCCC3)C1=C[C@H](C(C)C)O[C@@H]2C1CC1,37*,10,.,.,.,.,2
COc1ccc(S(=O)(=O)NCC2CCN(C(=O)c3ccoc3)CC2)cc1Cl,.,.,.,.,.,-5,.
CCOc1ccc(-n2nnnc2CNC(=O)NCc2cccc3ccccc23)cc1,.,.,.,.,.,2,.
O=C(Nc1ccc2nsnc2c1)N1CCCCC1,6,1,.,-1,28,-18,.
O=C(COC(=O)c1ccc([N+](=O)[O-])s1)NCc1ccc(F)cc1,71*,-23,.,0,1,4,77*
O=C(Nc1ccc(-c2ccc3nnc(-c4ccncc4)n3n2)cc1)c1cccc([N+](=O)[O-])c1,.,.,.,.,.,-5,.
O=C(NCCSC1CCOCC1)c1ccco1,.,.,.,.,.,10,.
COC(=O)C1=C(c2ccccc2OCc2ccccc2)C[C@@H]2CC[C@H]1N2C(=O)NCc1ccc(Cl)cc1,7,6,0,-1,.,-23,.
O=C1NC(Cc2ccc(O)cc2)c2nc3cc(F)c(F)cc3c(=O)n2-c2cc3ccccc3cc21 (centres undefined),30*,1,1,0,.,.,-17
C[C@H]1CN([C@@H](C)CO)S(=O)(=O)c2ccc(-c3ccncc3)cc2O[C@@H]1CN(C)Cc1ccccc1,.,.,4,.,.,.,.
COC(=O)[C@]12C[C@H](CC(=O)NCc3cccc(C(F)(F)F)c3)C(=O)N(Cc3ccccc3)C1=C[C@H](C(C)C)O[C@@H]2C1CC1,41*,1,1,.,.,.,-4
Cc1ccccc1-c1cc(=O)c2c(O)cccc2o1,35*,-2,1,i,10,5,-2
CCOC(=O)C1=C(COC(=O)c2ccccc2OC(F)F)NC(=O)NC1C (centres undefined),-7,6,0,i,.,-6,.
CCCCn1c(N)c(N(CC(C)C)C(=O)CSc2nn(-c3ccc(F)cc3)c(=S)s2)c(=O)[nH]c1=O,38*,3,1,0,.,-2,-29
O=C(/C=C/c1ccccc1)NNC(=O)c1cnccn1,.,.,.,.,.,38,.
CC(C)(C)NC(=O)NCCNC(=O)c1ccc(NC(=O)C2CC2)cc1,.,.,.,.,.,-14,.
Cc1ccc2oc(=O)c3cc(C(=O)NCCCN4CCC(C)CC4)sc3c2c1,4,10,0,.,.,.,.
CN1c2ccccc2C(O)=C(C(=S)Nc2ccc(Cl)cc2)S1(=O)=O,31*,1,.,0,4,17,6
Cc1nn(C)c(C)c1/C=C(/C(=O)C(C)(C)C)n1cncn1,-9,14,0,0,21,-10,.
COc1ccc(CCC(=O)NCc2ccnc(-c3ccsc3)c2)cc1Br,.,.,.,.,.,2,.
SMILES,CCHF vOTU inh-1,PrPC surface inh,TcdB GH inh,Vc quorum ag,VHR inh abs,PriA SSB inh,CCHF vOTU inh-2
COC(=O)Nc1ccc(S(=O)(=O)N2CCC(C(=O)N3CCC(C)CC3)CC2)cc1,42*,8,-4,-1,9,0,-19
Nc1c(C(=O)Nc2ccc3c(c2)OCCO3)nnn1Cc1ccc(Br)cc1,31*,12,0,-2,.,-3,-9
C#CCN1CC(COc2ccccc2)Oc2cccc(Oc3ccc(SC)c(C)c3)c2S1(=O)=O (centres undefined),31*,-1,-9,.,.,.,-13
CCOC(=O)C1(Cc2cccc(Cl)c2)CCCN(C(=O)c2ccc(COC)s2)C1 (centres undefined),31*,9,1,0,-17,-13,-4
COc1ccc(CCNC(=O)Cn2nc(-c3cccs3)ccc2=O)cc1OC,.,.,.,.,.,-7,.
COc1ccc(C(O)c2nc(-c3ccccc3C)cs2)cc1 (centres undefined),34*,3,-1,i,.,.,4
CCCCSc1nc2c([nH]1)c(=S)n(C)c(=O)n2C,4,-1,2,0,.,-13,.

# Assay outcomes (PubChem BioAssay)
